The values below come from PubChem BioAssay (NCI).

About 83,000 compounds went through this panel and 20% of them were active in at least one assay; those are over-represented in the sample as a whole.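 Activity criterion: percent growth below 10, measured after cells in 96-well plates were exposed to a single compound concentration for 48 hours.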 Unmarked numbers belong to inactive results. Activity calls are given as the source filed them.

Some test systems named below: DU-145 prostate; K-562 leukemia; MALME-3M melanoma; MDA-MB-231 breast; RXF 393 renal; SF-268 CNS; SF-295 CNS; SF-539 CNS; UACC-257 melanoma; M14 melanoma.
What all share (assay): NCI-60 one-dose screen, 48 h (100 = growth as untreated, 0 = no growth, -100 = all killed)
Common to all, as to conditions: 10 µM unless noted

Consider `COc1ccc(N(CC(=O)NCCC[Te]c2ccccc2)C(=O)CNC(=O)OC(C)(C)C)cc1`, for which the growth in the assay on DU-145 prostate was 48.9%; in the assay on K-562 leukemia, 97%; in the assay with MALME-3M melanoma, 137%; in the assay on MDA-MB-231 breast, 1.63% (active); in the assay with RXF 393 renal, 114%; with SF-268 CNS, 24.2%. The growth is -10.8% (active) with SF-295 CNS, -9.65% (active) in the assay on SF-539 CNS, 109% in the assay with UACC-257 melanoma and 9.09% (active) with M14 melanoma.

As to `COC(=O)[C@@H](C)C[C@H](Cc1ccccc1)NC(=O)c1csc([C@@H](C[C@H](C(C)C)N(C)C(=O)[C@@H](NC(=O)[C@H]2CCCCN2C)C2CC2)OC(C)=O)n1`, the growth with DU-145 prostate was 2.33% (active); in the assay on K-562 leukemia it was 9.03% (active); in the assay with MALME-3M melanoma, 63.6%; in the assay with MDA-MB-231 breast it was 23%; with RXF 393 renal, 46.9%; in the assay with SF-268 CNS, 32.8%. Also, the growth was 9.01% (active) in the assay with SF-295 CNS, -0.629% (active) in the assay with SF-539 CNS, 58.3% in the assay with UACC-257 melanoma and 10.8% in the assay on M14 melanoma.

On to `CCCCCCCCCCCCCCCCCC1OC[C@@H](COC(=O)O[C@@H](C(=O)O[C@H]2C[C@@]3(O)[C@@H](OC(=O)c4ccccc4)[C@@H]4[C@]5(OC(C)=O)CO[C@@H]5C[C@H](O)[C@@]4(C)C(=O)[C@H](OC(C)=O)C(=C2C)C3(C)C)[C@@H](NC(=O)c2ccccc2)c2ccccc2)O1` (stereo not given in full), for which the growth in the assay on DU-145 prostate is 45.1%; with K-562 leukemia, 46.6%; in the assay with MALME-3M melanoma, 50.5%; in the assay on MDA-MB-231 breast, 60.5%; in the assay on RXF 393 renal, 63.1%; in the assay with SF-268 CNS it was 66%. Besides, the growth was 61% in the assay on SF-295 CNS, 51.9% in the assay on SF-539 CNS, 69.8% in the assay with UACC-257 melanoma and 38.8% with M14 melanoma.

As to `CCCCCCCCC(CO)NCCc1ccccc1` (stereo not given), the growth in the assay on DU-145 prostate is 102%; in the assay with K-562 leukemia, 80.7%; in the assay with MALME-3M melanoma, 109%; in the assay on MDA-MB-231 breast, 93.1%; in the assay on RXF 393 renal it was 136%; with SF-268 CNS, 99.7%. For the same compound, the growth in the assay with SF-295 CNS was 98.1%; in the assay on SF-539 CNS it was 115%; in the assay on UACC-257 melanoma, 85.7%; in the assay with M14 melanoma it was 92.5%.

For the compound `CN1CCC(O)(c2ccc(F)cc2)C(C(=O)c2ccc(F)cc2)C1` (stereo not given), the growth with DU-145 prostate is 107%; in the assay on K-562 leukemia, 99.1%; in the assay on MALME-3M melanoma it was 84.6%; in the assay on MDA-MB-231 breast it was 104%; with RXF 393 renal, 103%; in the assay with SF-268 CNS, 106%. Also, the growth in the assay with SF-295 CNS was 110%; in the assay on SF-539 CNS, 96.8%; in the assay with UACC-257 melanoma, 106%; with M14 melanoma, 106%.

Regarding `C/C(=C\c1ccn(-c2ccc(N)cc2C(F)(F)F)n1)[C@@H]1C[C@@H]2O[C@]2(C)CCC[C@H](C)[C@H](O)[C@@H](C)C(=O)C(C)(C)[C@@H](O)CC(=O)O1`, the growth with DU-145 prostate was -14.1% (active); with K-562 leukemia it was 6.1% (active); with MALME-3M melanoma, 39.9%; in the assay on MDA-MB-231 breast, 16.4%; with RXF 393 renal, 9.23% (active); in the assay on SF-268 CNS, 22.5%. Also, the growth is 2.39% (active) with SF-295 CNS, 3.05% (active) with SF-539 CNS, 37.9% with UACC-257 melanoma and -12.6% (active) in the assay with M14 melanoma.

As to `Nc1c(F)cc(-c2nc3cc(F)ccc3[se]2)cc1F`, the growth was 99.8% in the assay with DU-145 prostate; 85.8% in the assay on K-562 leukemia; 101% in the assay on MALME-3M melanoma; 54.6% with MDA-MB-231 breast; 105% in the assay on RXF 393 renal; 91.4% in the assay with SF-268 CNS. For the same compound, the growth in the assay with SF-295 CNS is 87.8%; with SF-539 CNS it was 96.3%; in the assay with UACC-257 melanoma, 101%; with M14 melanoma, 90%.

For `CCCCCCCCCCCCNC(c1ccccc1)C(O)c1ccccc1` (stereo not given), the growth in the assay with DU-145 prostate was 83.5%; with K-562 leukemia, 24.1%; with MALME-3M melanoma it was 68.3%; with MDA-MB-231 breast it was 39.9%; with RXF 393 renal, 59%; in the assay on SF-268 CNS, 79%. For the same compound, the growth in the assay with SF-295 CNS is 107%; in the assay on SF-539 CNS, 87.9%; in the assay with UACC-257 melanoma it was 99.9%; in the assay on M14 melanoma, 93.3%.

For `CNC(=O)Oc1ccc2c(c1)OCO2`, the growth was 108% with DU-145 prostate; 90.1% in the assay on K-562 leukemia; 104% in the assay on MALME-3M melanoma; 101% in the assay on MDA-MB-231 breast; 113% in the assay with RXF 393 renal; 102% in the assay with SF-268 CNS. Also, the growth in the assay on SF-295 CNS is 101%; with SF-539 CNS, 102%; with UACC-257 melanoma it was 102%; in the assay with M14 melanoma it was 107%.

As to `NC(=O)CNc1ccc([As]=[As]c2ccc(NCC(N)=O)cc2)cc1` (stereo not given), the growth is 60.3% in the assay with DU-145 prostate; 19% with K-562 leukemia; 47.2% with MALME-3M melanoma; 30% in the assay on MDA-MB-231 breast; 32.1% with RXF 393 renal; 24.6% in the assay on SF-268 CNS. Further, the growth is 94% in the assay on SF-295 CNS, 0.244% (active) in the assay on SF-539 CNS, 37.2% in the assay on UACC-257 melanoma and 57.7% in the assay with M14 melanoma.

Take `CC1=C(CCCOC(=O)CN)C2=C(C)C3(CC3)[C@@](C)(O)C(=O)C2=C1`: the growth in the assay with DU-145 prostate is 17%; in the assay on K-562 leukemia it was 90.2%; in the assay on MALME-3M melanoma it was 114%; in the assay with MDA-MB-231 breast, 95.2%; in the assay with RXF 393 renal, -16.4% (active); with SF-268 CNS, 48.7%. Also, the growth was 86.8% in the assay with SF-295 CNS, 94% in the assay on SF-539 CNS, 86% with UACC-257 melanoma and 73.8% with M14 melanoma.

Turning to `O=C1CNC(c2ccccc2)c2cc(Cl)ccc2N1` (stereo not given), the growth in the assay with DU-145 prostate is 100%; in the assay with K-562 leukemia, 93.8%; in the assay on MALME-3M melanoma, 90.6%; with MDA-MB-231 breast, 94.9%; with RXF 393 renal it was 99.2%; in the assay on SF-268 CNS, 98.7%. The growth in the assay with SF-295 CNS is 103%; in the assay with SF-539 CNS, 104%; with UACC-257 melanoma, 94.9%; in the assay on M14 melanoma it was 99.4%.

On to `CC[CH2][Sn]([Cl])([Cl])[CH2]CC`, for which the growth was 106% in the assay with DU-145 prostate; 30.6% with K-562 leukemia; 21% in the assay with MALME-3M melanoma; 81.6% in the assay on MDA-MB-231 breast; 51.1% in the assay on RXF 393 renal; 83.2% with SF-268 CNS. Also, the growth in the assay on SF-295 CNS was 96.1%; in the assay with SF-539 CNS, 80.4%; in the assay on UACC-257 melanoma it was 67%; in the assay on M14 melanoma, 83.4%.
